Most compounds without a hit are left out; they make up all but 2.8% or so of the library.
Mito fusion yeast: qHTS Assay for Small Molecule Inhibitors of Mitochondrial Division or Activators of Mitochondrial Fusion; S. cerevisiae fusion-defective mutant growth rescue, CellTiterGlo 48 h; Potency, µM (series often up to 46.1 µM), without a hit: at the top dose growth rescue (activation), hits mostly activators; 0.23% of 320,000 active; also: % of control where 0% means no effect; nearly all actives have a fitted effect of over 45% in size
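Growth-rescue viability read-out: after 48 h at the non-permissive 37C in glycerol/ethanol YPEG, yeast mitochondrial fusion mutants are measured by CellTiterGlo luminescence; compounds (23 nl pinned per well) restoring growth score as division inhibitors or fusion activators.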
GLP-1R agonist: qHTS of GLP-1 Receptor Agonists | HEK293 GLP-1R CRE-luciferase, luminescence, 4-6 h; cells express a hypersensitive GLP-1R form | Potency, µM (titrated, usually from 45.6 µM), without a hit: at the highest dose activation, actives largely listed as activators | 0.007% of 380,000 active | AID 624172, 2012; also: % of control where 0% means no effect
Target sequence (P43220 whole entry, looked up): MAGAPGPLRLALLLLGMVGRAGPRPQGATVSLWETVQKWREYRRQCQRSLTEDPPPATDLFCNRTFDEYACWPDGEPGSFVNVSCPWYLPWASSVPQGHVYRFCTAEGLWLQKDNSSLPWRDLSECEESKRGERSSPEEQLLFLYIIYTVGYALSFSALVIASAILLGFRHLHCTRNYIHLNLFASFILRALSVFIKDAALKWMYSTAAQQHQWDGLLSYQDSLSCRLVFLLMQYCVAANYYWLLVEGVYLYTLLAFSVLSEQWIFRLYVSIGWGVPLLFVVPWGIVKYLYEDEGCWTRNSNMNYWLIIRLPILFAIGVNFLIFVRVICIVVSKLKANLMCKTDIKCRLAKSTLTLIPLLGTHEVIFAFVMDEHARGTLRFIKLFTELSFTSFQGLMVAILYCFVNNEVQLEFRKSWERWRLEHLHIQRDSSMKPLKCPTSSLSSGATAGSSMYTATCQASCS
BRCA1 expr up: qHTS Assay to Identify Small Molecule Activators of BRCA1 Expression. MCF7-BRCA1-FFLuc reporter, luminescence, 48 h; response scale: scaled: vehicle 0%, 10 µM genistein 100%. Potency, µM (highest dose often 46.1 µM), for the others: top-dose activation, hits mostly activators. 1.1% of 380,000 active; also: nearly all actives have a fitted effect of over 80% in size
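First, MCF7-BRCA1-FFLuc cells (2000/well) attach for 2 h; next, compounds are pin-added and incubated 48 h at 37 °C; finally, luciferase reagent is added and luminescence read after 15 min.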
GLP1R cytotox: qHTS of GLP-1 Receptor Inverse Agonists: Cytotox Screen. HEK293 cAMP-luciferase reporter cells, luminescence, 24 h. Potency, µM (doses to about 38.3 µM), without a hit: at the top dose activity change, negative = inhibition, hits mostly inhibitors. 0.13% of 410,000 active;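 also: loss of luciferase light is scored as toxicity; % is scaled to controls: 0 for no effect and ±100 for the full control effect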
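Here, cytotoxicity is scored as loss of luminescence. The MLSMR collection was tested on cells seeded in medium containing 10% Nu serum, with a 24 hr compound exposure preceded by 12 hours of culture.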
GLP-1R inv ag: qHTS of GLP-1 Receptor Inverse Agonists (Inhibition Mode); HEK293 GLP-1R CRE-luciferase, luminescence, 24 h; GLP-1R form is constitutively active; 1.6% of 410,000 active; Potency, µM (doses to about 38.3 µM), without a hit: top-dose activity change, negative = inhibition, hits mostly inhibitors; also: % is scaled to controls: 0 for no effect and ±100 for the full control effect; nearly all actives have a fitted effect of over 55% in size
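Luminescence readout: a drop in cAMP-driven luciferase signal flags inverse agonism at a constitutively active GLP-1R stably expressed in HEK293. Compound exposure lasted 24 hr at 37 deg C, 5% CO2.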
Active calls of the source: *; ? = inconclusive; / = not tested or not shown; ! = a repeat was not active; [ ] = dose if it differs, or a comment. Calls follow the shape of the dose curve; as a rule, active = well fitted curve in the direction sought with a large enough effect; inconclusive = small, poorly fitted or top-dose-only effect, or another doubt; inactive = no such curve, though single readings can be large; an effect the other way counts as inactive or inconclusive. Potency is read from the fitted curve at half-maximal effect.

SMILES | Mito fusion yeast | GLP-1R agonist | BRCA1 expr up | GLP1R cytotox | GLP-1R inv ag
COc1ccc(C)cc1NC(=O)CN1CCN(c2ccccc2F)CC1 | 30% | 8% | -29% | 20% | ?
CC(SCc1ccccc1)C(=O)N/N=C/c1cc2c(cc1Br)OCO2 (centres undefined) | 2% | 1% | 9% | 76% | 10µM*
CCN(CC)CCn1c(=N)n(CC(=O)c2ccc(Br)s2)c2ccccc21 | -9% | 20% | -74% | ? | 2.8µM*
CCOc1ccc(S(=O)(=O)N2CCC(C(=O)N3CCN(c4ccccc4F)CC3)CC2)cc1C | -3% | 2% | -45% | 10% | 5.6µM*
CCOC(=O)c1sc(-c2ccc(OC)cc2)cc1N | 7% | 8% | ? | 1% | 7%
CCC1CN(C(=O)Nc2cccc(C)c2)c2cc(C)ccc2O1 (centres undefined) | 13% | 14% | 0% | -2% | ?
CC(C)c1nnc(NC(=O)C2CCN(C(=O)Nc3ccc(Cl)cc3)CC2)s1 | 8% | 14% | 37% | -6% | 4µM*
C=CCN(CC=C)C(=S)NC(=O)c1ccc(OC)cc1 | -3% | 1% | -33% | 0.63µM* | ?
COc1cccc(CN2CCN(Cc3cccc(Oc4ccccc4)c3)CC2)c1OC | -24% | -2% | -1% | ? | 6.3µM*
Cc1ccccc1CNC(=O)C(=O)NCCC1CCCCN1S(=O)(=O)c1ccccc1 (centres undefined) | -3% | 6% | -45% | -17% | ?
O=C(c1ccc(Cn2c(=O)[nH]c3ccccc3c2=O)cc1)N1CCN(c2ccc(Cl)cc2)CC1 | -3% | 2% | -77% | -7% | 11µM*
CCOC(=O)C1=CN(Cc2ccco2)S(=O)(=O)N(C)C1c1ccccc1 (centres undefined) | / | 14% | 0% | -3% | -5%
Cc1[nH]n(-c2cccc(Cl)c2)c(=O)c1C=NCc1ccco1 | 1% | 13% | 11µM* | -22% | 17%
CC(C)N(C(=O)CSc1nc2ccccc2n1Cc1ccccc1F)C(C)C | -10% | 4% | -51% | -3% | 2.2µM*
COC(=O)c1ccc2nc(-c3cccc(Br)c3)c(Cc3ccccc3)n2c1 | / | -2% | -4% | -5% | 16%
Cc1ccc(S(=O)(=O)N2CCOCC2)cc1C(=O)OCC(=O)NCc1ccc2c(c1)OCO2 | -2% | 11% | -16% | -19% | -4%
Cc1cc(NS(=O)(=O)c2ccc(NC(=O)C(c3ccccc3)c3ccccc3)cc2)no1 | 1% | 6% | 0% | ? | 0%
COc1ccc(CCNC(=O)c2nc(-c3cccs3)no2)cc1OC | 7% | 7% | -11% | 8% | 35%
CCOC(=O)Cc1ccc2sc(-c3ccccc3)nc2c1 | -1% | -7% | 4.5µM* | -1% | 19%
C/C(=N\NC(=O)c1cccc(Br)c1)c1ccc(Br)cc1 | 1% | 0% | 7% | 29% | 5%
COc1ccc(Nc2cc(C)c3c(O)cccc3n2)cc1 | 1% | 1% | ? | -26% | 13µM*
O=C(c1ccc2oc(CCCc3ccccc3)nc2c1)N1CCCC1 | 7% | 2% | 7.1µM* | -4% | 6%
Cc1ccc(Cl)c(Nc2ccccc2C(=O)O)c1Cl | 5.2µM*! | 13% | -28% | -4% | -3%
N#CC(c1ccccc1)C(CC(=NO)c1ccccc1)c1ccccc1 (centres undefined) | / | -6% | -26% | -3% | 8.9µM*
CC(C)c1ccc(C(=O)CN2C(=O)NC3(CCc4ccccc43)C2=O)cc1 (centres undefined) | / | -1% | -24% | -1% | 2.5µM*
Cc1c(Cl)cccc1NC(=O)Cn1c(=O)cc(C)c2c(C)nn(-c3cccc(F)c3)c21 | / | / | / | -3% | -8%
Cc1ccc(NC(=O)c2cc(C(C)(C)C)nn2Cc2ccccc2)cc1 | 2% | -22% | -9% | -20% | 4µM*
CC(C)n1nnnc1SCC(=O)N1N=C(c2cccs2)CC1c1cccs1 (centres undefined) | 8% | ? | 13µM* | -6% | 17%
COc1cc2c(cc1NC(=O)CN(C)Cc1ccc(OC)c(OC)c1)oc1ccccc12 | 14µM* | 24% | -53% | -12% | ?
Cc1ccc(-n2ncc(C(=O)Nc3ccc(Cl)cc3)c2C2CCNCC2)cc1C | 0% | 0% | -11% | ? | -27%

Screens (PubChem)
